# Measured values as given in PubChem BioAssay (EPA / NIEHS).
# Activity calls are given as the source filed them. Rule for the calls: active = hit-call score of the fitted dose curve at least 0.9, where 1 is the maximum; inactive = score below 0.9.
# Assay: CCTE_Shafer_MEA_acute_burst_duration_mean: CCTE's Neural Acute Assay for Mean Burst Duration, Shafer Lab (AID 2284014)
# Method: CCTE_Shafer_MEA_acute assay is conducted using Axion Biosystems 48 well microelectrode array (MEA) plates and Maestro recording system. Each well of the MEA plate contains a grid of 16 microelectrodes embedded in the culture surface. Electrically active cells, such as neurons, can be cultured over the electrodes, and electrical activity in these cells can be recorded extracellularly. The spontaneous firing of neurons is captured from each electrode on a microsecond timescale providing both temporally and spatially precise data. […] The CCTE_Shafer_MEA_acute assay uses primary cultures of rat cortical neurons. As these cultures mature over time, neural networks develop functional activity and form cohesive networks in which electrical activity can be highly coordinated. Baseline 40-minute recordings are made on days post-plating 13 or 15, followed by a secondary 40-minute recording after chemical exposure.CCTE_Shafer_MEA_acute_burst_duration_mean is a component of the CCTE_Shafer_MEA_acute assay. It measures the average time from the first spike (action potential firing) to the last spike in a single-electrode burst (temporally-clustered group of spikes) during a recording in a microelectrode array (MEA) using Axion Biosystems Maestro 768 channel amplifier with the AxIS adaptive spike detector. The recordings before and after chemical treatment are used to calculate a percent change in the mean burst duration in each well.Data from the assay component CCTE_Shafer_MEA_acute_burst_duration_mean was analyzed into 1 assay endpoint. This assay endpoint, CCTE_Shafer_MEA_acute_burst_duration_mean, was analyzed in the negative analysis fitting direction relative to DMSO as the negative control and baseline of activity. Using a type of functional reporter, gain or loss-of-signal activity can be used to understand electrical activity.
# Spontaneous activity in the cortical cultures was recorded using an Axion Biosystems Maestro 768 channel amplifier and Axion Integrated Studios (AxIS) v1.8 (or later) software. The amplifier recorded from all channels simultaneously (gain = 1200 x; sampling rate = 12.5 kHz/channel): raw signals were filtered with a Butterworth band-pass filter (300-5000 Hz), which filters out slower local field potentials leaving only fast potentials, i.e., "spikes", arising from extracellular currents associated with action potentials (Pine 2006; Wheeler and Nam 2011). On-line spike detection of filtered signals was conducted with the AxIS adaptive spike detector, using a threshold of 8x the root mean squared (rms) noise on each channel. Any electrodes with rms noise levels greater than 5 uV were grounded (e.g., no data were recorded). Once grounded, an electrode was grounded for the duration of the experiment. All recordings were conducted at 37 C. Wells were deemed usable if on the day of the exposure >/= 10 electrodes were active (defined as >/= 5 spikes/min). On DIV 13 or 15, a minimum of three wells from one cortical culture preparation were treated with each compound (0.03-40 uM). Prior to recording baseline activity, each mwMEA plate was placed in the Maestro at 37 C and allowed to sit for 20 min while firing rates stabilized. Baseline activity (40 min) was recorded before the addition of each compound. An additional 40 min of spontaneous activity was recorded in the presence of each compound. Changes in network parameters relative to baseline were assessed following compound treatment.
Compound,outcome,AC50
OC(CCl)CCl,inactive,–
CCCCC(CC)C(=O)OCCOCCOCCOC(=O)C(CC)CCCC (stereo not drawn),inactive,–
OCc1ccccc1,inactive,–
CCc1ccc(O)c(C(C)(C)C)c1,–,30 µM (active)
CCCc1ccccc1,inactive,–
CCCCCCCC1CCC(=O)O1 (stereo not drawn),inactive,–
CC[C@H](C)C(=O)O[C@H]1C[C@H](O)C=C2C=C[C@H](C)[C@H](CC[C@@H](O)C[C@@H](O)CC(=O)O)[C@H]21,inactive,–
Cc1ncc([C@@H](CCCCCCc2ccc3c(n2)NCCC3)CC(=O)O)cn1,inactive,–
CCCCCCCC/C=C\CCCCCCCC(=O)OC[C@@H](O)[C@H]1OC[C@H](O)[C@H]1O,inactive,–
c1ccc(C(O[C@@H]2CCCN(CCc3ccc4c(c3)OCO4)C2)c2ccccc2)cc1,inactive,–
O=S(=O)(O)c1ccc(N=Nc2c(O)ccc3cc(S(=O)(=O)O)ccc23)cc1,inactive,–
COCc1nnc(-c2ccc[n+]([O-])c2)n1-c1c(Cl)c(Cl)cc2[nH]c(=O)c(=O)[nH]c12,inactive,–
COc1cc2c(c(OC)c1OC)-c1ccc(OC)c(=O)cc1[C@@H](NC(C)=O)CC2,inactive,–
C=CCc1cc(S(=O)(=O)c2ccc(O)c(CC=C)c2)ccc1O,inactive,–
CC(C)C(=O)Nc1ccc([N+](=O)[O-])c(C(F)(F)F)c1,inactive,–
COc1cc(C(C)C)c2c(c1)S(=O)(=O)N(COc1cc(=O)n3cccc(OCCN4CCCCC4)c3n1)C2=O,–,5 µM (active)
c1ccc2cc3ccccc3cc2c1,inactive,–
Cn1c(=O)c2[nH]cnc2n(C)c1=O,inactive,–
